Data reported in PubChem BioAssay (NCI).
The panel holds about 79,000 compounds, 15% with a hit somewhere; the sample as a whole holds those more often. Activity calls are given as the source filed them. Cut-off read from the data, not from the text of the source: active = growth inhibition above about 70%; inactive = the rest.

Experiments:
[1] = NCI Yeast Anticancer Drug Screen. Data for the mec2-1 strain (AID 157); conditions: S. cerevisiae mec2-1 strain, active compounds read high
Summary of the method: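 Yeast mec2-1 mutant treated with compound. Readout: growth inhibition vs vehicle controls.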

[2] = NCI Yeast Anticancer Drug Screen. Data for the rad14 strain (AID 159);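 note: 0% = growth of vehicle-treated control cultures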; conditions: S. cerevisiae rad14 strain growth inhibition, active compounds read high
Summary of the method: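 Test compounds were applied to a repair-deficient yeast strain. Its growth was then compared with that of cultures given vehicle alone, and inhibition was expressed relative to those controls.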

[3] = NCI Yeast Anticancer Drug Screen. Data for the sgs1 mgt1 strain (AID 161);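 note: 0% = growth of cultures given vehicle only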; conditions: S. cerevisiae sgs1 mgt1 strain, active compounds read high
Summary of the method: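 Mutant yeast exposed to compound; growth scored against vehicle-only wells.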

[4] = NCI Yeast Anticancer Drug Screen. Data for the CLN2oe strain (AID 163);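 note: 0% = growth of vehicle-only control cultures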; conditions: S. cerevisiae CLN2oe strain, active compounds read high
Summary of the method: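 Read-out: yeast growth inhibition, expressed relative to vehicle-only controls. The strain bears an engineered cell-cycle alteration.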

[5] = NCI Yeast Anticancer Drug Screen. Data for the cln2 rad14 strain (AID 165);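 note: 0% = growth equal to vehicle treated cultures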; conditions: S. cerevisiae cln2 rad14 strain, active compounds read high
Summary of the method: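 cln2 rad14 yeast strain; compound exposure; growth inhibition read vs vehicle controls.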

[6] = NCI Yeast Anticancer Drug Screen. Data for the bub3 strain (AID 167); conditions: S. cerevisiae bub3 mutant strain, active compounds read high
Summary of the method: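 Yeast carrying a defined mutation is treated with each compound, and growth is compared with that of vehicle-exposed cells to give inhibition.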

[7] = NCI Yeast Anticancer Drug Screen. Data for the wt2 strain (AID 169);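 note: 0% = growth of vehicle-treated yeast cultures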; conditions: S. cerevisiae wt2 strain growth inhibition, active compounds read high
Summary of the method: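 Read-out: growth inhibition versus vehicle-treated control cultures after compound exposure of the yeast strain.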

[8] = NCI Yeast Anticancer Drug Screen. Data for the mlh1 strain (AID 171);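 note: 0% = growth of vehicle-treated control cultures of the same strain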; conditions: S. cerevisiae mlh1 strain growth inhibition, active compounds read high
Summary of the method: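 Read-out: growth inhibition versus vehicle controls. Strain: engineered yeast with a defined DNA repair or cell cycle defect, compound-treated.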

[9] = NCI Yeast Anticancer Drug Screen. Data for the sgs1 strain (AID 173);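 note: 0% = growth of vehicle-only control cultures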; conditions: S. cerevisiae sgs1 mutant, active compounds read high
Summary of the method: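 Read-out: yeast growth inhibition relative to vehicle controls, following compound exposure of a strain with a defined DNA repair/cell cycle alteration.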

[10] = NCI Yeast Anticancer Drug Screen. Data for the mlh1 rad18 strain (AID 175); conditions: S. cerevisiae mlh1 rad18 strain growth inhibition, active compounds read high
Summary of the method: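 Yeast w/ defined DNA-repair lesions; compound exposure; growth vs vehicle controls → % inhibition.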

[11] = NCI Yeast Anticancer Drug Screen. Data for the rad52 strain (AID 147);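 note: 0% = growth of vehicle-treated control cultures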; conditions: S. cerevisiae rad52 mutant growth inhibition, active compounds read high
Summary of the method: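 Read-out: growth inhibition versus vehicle-treated controls. Cells were a DNA repair-deficient yeast strain treated with compounds.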

[12] = NCI Yeast Anticancer Drug Screen. Data for the wt1 strain (AID 149);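 note: 0% = growth of vehicle-treated wt1 cultures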; conditions: S. cerevisiae wt1 strain (SPY 50644) growth inhibition, active compounds read high
Summary of the method: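 wt1 yeast, compound-treated; % growth inhibition vs vehicle control.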

[13] = NCI Yeast Anticancer Drug Screen. Data for the rad50EPP+ strain (AID 151);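 note: 0% = growth of vehicle-treated control cultures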; conditions: S. cerevisiae rad50 mutant strain, active compounds read high
Summary of the method: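 Growth inhibition read against vehicle controls in rad50EPP+ yeast, a strain altered in DNA damage repair, after compound exposure.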

[14] = NCI Yeast Anticancer Drug Screen. Data for the mgt1 strain (AID 153); conditions: S. cerevisiae mgt1 mutant growth inhibition, active compounds read high
Summary of the method: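 mgt1 yeast grown with test compound; read-out is growth inhibition versus vehicle-treated cultures.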

[15] = NCI Yeast Anticancer Drug Screen. Data for the rad50 strain (AID 155);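 note: 0% = growth of vehicle-only cultures of the same strain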; conditions: S. cerevisiae rad50 strain growth inhibition, active compounds read high
Summary of the method: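 Genetically altered yeast (DNA repair pathway); compound treatment; growth inhibition vs vehicle ctrl.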

[16] = NCI Yeast Anticancer Drug Screen. Data for the rad18 strain (AID 177); conditions: S. cerevisiae rad18 mutant growth inhibition, active compounds read high
Summary of the method: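 Readout: growth inhibition vs vehicle controls. Cells: genetically altered yeast strain, DNA repair defect.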

[17] = at 5.0 µM (retest, dose inferred, filed as 0.5)
[18] = at 50.0 µM (retest, dose inferred, filed as 5.0)

Measured: growth inhibition

CCN(CC)CCC(=O)Nc1ccc2sc3ccccc3c(=O)c2n1
inactive: [1]; [17] 4% | [1]; at 11.0 µM 13% | [1]; at 33.0 µM 24% | [1]; [18] -1% | [1]; at 50.0 µM -14.1% | [1]; at 100.0 µM 20% | [2]; at 1.2 µM -1% | [2]; at 3.7 µM 5% | [2]; at 11.0 µM 25% | [2]; at 33.0 µM 34% | [2]; at 100.0 µM 25% | [3]; [17] -22% | [3]; [18] -2% | [3]; at 50.0 µM 31.8% | [4]; at 1.2 µM 0% | [4]; at 3.7 µM -13% | [4]; at 11.0 µM -5% | [4]; at 33.0 µM 6% | [4]; at 100.0 µM 8% | [5]; [17] 21% | [5]; [18] 11% | [5]; at 50.0 µM 21.4% | [6]; at 1.2 µM -3% | [6]; at 3.7 µM 4% | [6]; [17] -20% | [6]; at 11.0 µM -3% | [6]; at 33.0 µM -2% | [6]; [18] -2% | [6]; at 50.0 µM 14.3% | [6]; at 100.0 µM -5% | [7]; at 1.2 µM -2% | [7]; at 3.7 µM -3% | [7]; at 11.0 µM 2% | [7]; at 33.0 µM 16% | [7]; at 100.0 µM 12% | [8]; at 1.2 µM -2% | [8]; at 3.7 µM -8% | [8]; at 11.0 µM 1% | [8]; at 33.0 µM 12% | [8]; at 100.0 µM 7% | [9]; at 1.2 µM -25% | [9]; at 3.7 µM 3% | [9]; at 11.0 µM 15% | [9]; at 33.0 µM 39% | [9]; at 100.0 µM 26% | [10]; [17] -6% | [10]; [18] 1% | [10]; at 50.0 µM 25.8%

CCOP(=O)(OCC)/C(C#N)=C/c1ccc(-c2ccc(F)cc2F)o1
inactive: [11]; at 1.2 µM 2% | [11]; at 3.7 µM 4% | [11]; at 11.0 µM 4% | [11]; at 33.0 µM 4% | [11]; at 100.0 µM 4% | [12]; at 1.2 µM -2% | [12]; at 3.7 µM -2% | [12]; at 11.0 µM -2% | [12]; at 33.0 µM -4% | [12]; at 100.0 µM -1% | [13]; at 1.2 µM 0% | [13]; at 3.7 µM 1% | [13]; at 11.0 µM 3% | [13]; at 33.0 µM 0% | [13]; at 100.0 µM 5% | [14]; at 1.2 µM -5% | [14]; at 3.7 µM -4% | [14]; at 11.0 µM 0% | [14]; at 33.0 µM -10% | [14]; at 100.0 µM 0% | [15]; at 1.2 µM 2% | [15]; at 3.7 µM 2% | [15]; at 11.0 µM -9% | [15]; at 33.0 µM 3% | [15]; at 50.0 µM 39.8% | [15]; at 100.0 µM 5% | [1]; at 1.2 µM 2% | [1]; at 3.7 µM -4% | [1]; [17] 19% | [1]; at 11.0 µM -4% | [1]; at 33.0 µM -6% | [1]; at 100.0 µM -1% | [2]; at 1.2 µM -1% | [2]; at 3.7 µM -1% | [2]; at 11.0 µM -2% | [2]; at 33.0 µM -3% | [2]; at 100.0 µM 1% | [3]; [17] 35% | [3]; at 50.0 µM 63.1% | [4]; at 1.2 µM -1% | [4]; at 3.7 µM 1% | [4]; at 11.0 µM -6% | [4]; at 33.0 µM -7% | [4]; at 100.0 µM -1% | [5]; [17] 16% | [5]; at 50.0 µM 60.6% | [6]; at 1.2 µM -7% | [6]; at 3.7 µM -1% | [6]; [17] 26% | [6]; at 11.0 µM 4% | [6]; at 33.0 µM -3% | [6]; at 100.0 µM -2% | [7]; at 1.2 µM -2% | [7]; at 3.7 µM 0% | [7]; at 11.0 µM -1% | [7]; at 33.0 µM 1% | [7]; at 100.0 µM 1% | [8]; at 1.2 µM -1% | [8]; at 3.7 µM -7% | [8]; at 11.0 µM 3% | [8]; at 33.0 µM 0% | [8]; at 100.0 µM -1% | [9]; at 1.2 µM -2% | [9]; at 3.7 µM -4% | [9]; at 11.0 µM -3% | [9]; at 33.0 µM -4% | [9]; at 100.0 µM -1% | [10]; [17] 60% | [10]; at 50.0 µM 41.4% | [16]; at 1.2 µM -3% | [16]; at 3.7 µM -2% | [16]; at 11.0 µM -2% | [16]; at 33.0 µM -19% | [16]; at 100.0 µM 2%
active: [15]; [17] 75% | [15]; [18] 99% | [1]; [18] 99% | [1]; at 50.0 µM 70.8% | [3]; [18] 99% | [5]; [18] 99% | [6]; [18] 99% | [6]; at 50.0 µM 74.8% | [10]; [18] 99%

O=c1cccccc1[O-].O=c1cccccc1[O-].O=c1cccccc1[O-].[Eu+3]
active: [11]; at 33.0 µM 97% | [11]; at 100.0 µM 97% | [12]; at 33.0 µM 97% | [12]; at 100.0 µM 97% | [13]; at 33.0 µM 95% | [13]; at 100.0 µM 96% | [14]; at 33.0 µM 97% | [14]; at 100.0 µM 98% | [15]; at 11.0 µM 71% | [15]; at 33.0 µM 97% | [15]; at 50.0 µM 92.5% | [15]; at 100.0 µM 93% | [1]; at 33.0 µM 90% | [1]; at 50.0 µM 91.7% | [1]; at 100.0 µM 98% | [2]; at 33.0 µM 98% | [2]; at 100.0 µM 98% | [3]; at 50.0 µM 89.7% | [4]; at 33.0 µM 92% | [4]; at 100.0 µM 98% | [5]; at 50.0 µM 86.7% | [6]; at 33.0 µM 96% | [6]; at 50.0 µM 92.8% | [6]; at 100.0 µM 98% | [7]; at 33.0 µM 99% | [7]; at 100.0 µM 98% | [8]; at 33.0 µM 95% | [8]; at 100.0 µM 98% | [9]; at 33.0 µM 98% | [9]; at 100.0 µM 98% | [10]; at 50.0 µM 89.8% | [16]; at 33.0 µM 98% | [16]; at 100.0 µM 97%
inactive: [11]; at 1.2 µM 2% | [11]; at 3.7 µM 3% | [11]; at 11.0 µM 32% | [12]; at 1.2 µM 6% | [12]; at 3.7 µM 2% | [12]; at 11.0 µM 14% | [13]; at 1.2 µM 0% | [13]; at 3.7 µM -1% | [13]; at 11.0 µM 16% | [14]; at 1.2 µM 13% | [14]; at 3.7 µM 8% | [14]; at 11.0 µM 14% | [15]; at 1.2 µM 6% | [15]; at 3.7 µM -29% | [15]; [17] 38% | [15]; [18] 38% | [1]; at 1.2 µM -1% | [1]; at 3.7 µM 2% | [1]; [17] 26% | [1]; at 11.0 µM 16% | [1]; [18] 26% | [2]; at 1.2 µM 3% | [2]; at 3.7 µM 7% | [2]; at 11.0 µM 25% | [3]; [17] 65% | [3]; [18] 65% | [4]; at 1.2 µM 5% | [4]; at 3.7 µM 11% | [4]; at 11.0 µM 25% | [5]; [17] 5% | [5]; [18] 5% | [6]; at 1.2 µM 1% | [6]; at 3.7 µM 1% | [6]; [17] 8% | [6]; at 11.0 µM 2% | [6]; [18] 8% | [7]; at 1.2 µM 1% | [7]; at 3.7 µM 3% | [7]; at 11.0 µM 22% | [8]; at 1.2 µM -4% | [8]; at 3.7 µM -1% | [8]; at 11.0 µM 13% | [9]; at 1.2 µM 2% | [9]; at 3.7 µM 1% | [9]; at 11.0 µM 26% | [10]; [17] 24% | [10]; [18] 24% | [16]; at 1.2 µM 3% | [16]; at 3.7 µM 15% | [16]; at 11.0 µM 42%
